Test [1] in a line: Her2 expression decrease, cell viability multiplex – SKBR3 breast tumor cells, AlphaScreen, ATP viability, primary screen (AID 461;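 active means Her2 level under about 52% in both replicate screens, with viability over 70% of control, limit read from the data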;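 on Her2 level: lower value means less Her2 protein in the cells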;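 on viability: percent of carrier control wells set as 100% viability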). The settings on record: SKBR3 Her2 protein level, 18-24 h, measured here: SKBR3 viability, ATP luminescence, at 10 µM.
For test [2], the target named is Receptor tyrosine-protein kinase erbB-2 (Homo sapiens) (UniProt P04626). The description is as above. The settings on record: 18-24 h, at 10 µM, stronger effect = lower value.
The nature of test [3]: reduced viability of SK-BR-3 breast cancer cells – cell-based, 24 h, human, pilot screen (AID 572;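 active means viability at or below 10% of carrier control in both of two separate runs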;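 further: compound exposure lasted between 18 and 24 h rather than exactly 24 h; 100% = carrier-treated control wells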). The settings on record: SK-BR-3 viability, CellTiter-Glo luminescence, at 10 µM, stronger effect = lower value.
A short description of test [4]: HUVEC growth inhibition – cell-based, human, primary screen (AID 575;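 active means viability at or below 30% in both replicate assays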;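 further: 100% = median of untreated cell wells with 0.1% DMSO on each plate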). Particulars: HUVEC proliferation, CellTiter-Glo luminescence, 72 h; at 10 µM; stronger effect = lower value.
Test [5] is described as follows: H69AR cell proliferation blockers – human, duplicate replicates, primary screen (AID 580).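 Further: 100% = mean luminescence of untreated wells and 0% = no signal.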 Particulars: H69AR lung tumor cells viability, ATP luminescence, 72 h; at 10 µM; stronger effect = lower value.
Test [6] can be described thus: MRP1 drug-resistance reversers in H69AR cells – cell-based, doxorubicin co-treatment, pilot screen (AID 601;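 active means viability loss from added drug above about 55%, and viability with drug at most 40%, in both replicates, limit read from the data, passing the limit was not always enough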). The settings on record: CellTiter-Glo, 72 h, at 10 µM; for differential viability (reversal): stronger effect = higher value.
A short description of test [7]: yeast transport mutant growth inhibition pilot in 384-well plates, post-Golgi transport modulator project (AID 636; in the data active means inhibition above about 31%). Particulars: absorbance 615 nm, about 18 h, stronger effect = higher value.
Test [8] in a line: growth suppression of yeast trafficking mutant, preliminary HTS, modulators of trafficking downstream of Golgi apparatus project, 1536-format plate, OD 615 nm (AID 637; in the data active means inhibition above about 30%). Particulars: yeast transport mutant growth, absorbance 615 nm, 18 h; stronger effect = higher value.
The nature of test [9]: S. cerevisiae growth inhibition in permissive medium (OD615), pilot counter-assay for S. cerevisiae lifespan shortening project, permissive growth control (AID 705;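 active means growth inhibition above 25% in both replicates, a cutoff set 3 SD above the mean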). Particulars: OD615, 24 h, at 10 µM, stronger effect = higher value.
The nature of test [10]: S. cerevisiae growth inhibition in restrictive medium, OD615, pilot screen, restrictive growth control, yeast lifespan reduction project (AID 706;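 active means growth inhibition above a set limit, 3 SD over mean compound inhibition, in both replicates, cut at about 43% in these data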;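 further: modified DeaD lifespan yeast strain shifted to restrictive glucose medium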). Particulars: OD615, 48 h, at 10 µM, stronger effect = higher value.
Test [11] can be described thus: doxorubicin toxicity protection in MRP-1 cells – H69AR cells, CellTiter-Glo, duplicate, MRP-1 activator project, pilot screen (AID 807;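 active means viability increase at or above a cutoff of the median across tested compounds plus 3 SD, cut at about 8.5% in these data, passing the limit was not always enough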;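 further: compound pretreatment 18-22 h then 72 h combined with doxorubicin; 0% = doxorubicin alone and 100% = vehicle without doxorubicin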). Particulars: H69AR viability with doxorubicin, CellTiter-Glo luminescence; at 10 µM; stronger effect = higher value.
Test [12] is described as follows: viability of HCT116 without oncogenic beta-catenin – human colon tumor cells, pilot screen (AID 823;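 active means cell viability at or below a set limit in both duplicate runs, the limit being the all-compound median minus 4 SD, cut at about 23% in these data, passing the limit was not always enough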;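 further: 0% = wells killed by 20 µM Hyamine and 100% = untreated DMSO cell wells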). The settings on record: HCT116 beta-catenin knockout viability, CellTiter-Glo, 60 h; at 10 µM; stronger effect = lower value.
Test [13] in a line: viability of PTEN-null HCT116 cells – cell-based, HCT116 clonal line, CellTiter-Glo, pilot screen (AID 824;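 active means viability at or below 27.92% in each of two runs, the all-compound median minus 4 SD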;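 further: 0% = 20 µM Hyamine control and 100% = vehicle cell control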). Particulars: HCT116 PTEN-deleted viability, 60 h, at 10 µM, stronger effect = lower value.
Test [14] is described as follows: RAM pathway blockade in budding yeast – dse1pr::URA3 reporter, 5-FOA selection, pilot screen (AID 869;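 active means inhibition over a set limit, the all-compound mean plus 3 SD, in both replicate runs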;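 further: 0% = DMSO wells with no growth and 100% = 10 µM 1-NA-PP1 with full growth; RAM network block rescues cells from 5-FOA so hits raise OD615 growth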). Particulars: S. cerevisiae dse1pr::URA3 5-FOA growth, OD615, 2 d; at 10 µM; stronger effect = higher value; strain carries analog-sensitive mutant Cbk1 kinase.
The nature of test [15]: RAM signaling pathway blockade in yeast – S. cerevisiae, Pdr1DBD-CYC8 efflux-inhibited sensitized strain, primary screen (AID 1298;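 active means RAM network inhibition above 8.4% in each of two replicates, 3 SD over the compound average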;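 further: 0% = DMSO untreated cells without growth and 100% = 10 µM 1-NA-PP1 full growth; higher means more yeast growth rescued from 5-FOA killing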). The settings on record: S. cerevisiae cbk1-as DSE1-URA3 strain, 5-FOA growth OD615, 2 d; at 50 µM; stronger effect = higher value.
The mark [16] stands for this setting: H69AR cells + 2 uM doxorubicin, measured here: viability with 2 uM doxorubicin, stronger effect = lower value.
The mark [17] stands for this setting: H69AR cells, compound alone cytotoxicity.

Results filed as inconclusive are left out. The source made the active and inactive calls.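 How the source made its calls, unless noted: active means viability at or under a set limit in both replicates, limit being median viability minus 3 SD (cut at about 48% in these data, passing the limit was not always enough); inconclusive means at or under the limit in just one replicate; inactive means at or above the limit in both replicates.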

Sequence of Receptor tyrosine-protein kinase erbB-2 (Homo sapiens) (P04626 whole entry, looked up): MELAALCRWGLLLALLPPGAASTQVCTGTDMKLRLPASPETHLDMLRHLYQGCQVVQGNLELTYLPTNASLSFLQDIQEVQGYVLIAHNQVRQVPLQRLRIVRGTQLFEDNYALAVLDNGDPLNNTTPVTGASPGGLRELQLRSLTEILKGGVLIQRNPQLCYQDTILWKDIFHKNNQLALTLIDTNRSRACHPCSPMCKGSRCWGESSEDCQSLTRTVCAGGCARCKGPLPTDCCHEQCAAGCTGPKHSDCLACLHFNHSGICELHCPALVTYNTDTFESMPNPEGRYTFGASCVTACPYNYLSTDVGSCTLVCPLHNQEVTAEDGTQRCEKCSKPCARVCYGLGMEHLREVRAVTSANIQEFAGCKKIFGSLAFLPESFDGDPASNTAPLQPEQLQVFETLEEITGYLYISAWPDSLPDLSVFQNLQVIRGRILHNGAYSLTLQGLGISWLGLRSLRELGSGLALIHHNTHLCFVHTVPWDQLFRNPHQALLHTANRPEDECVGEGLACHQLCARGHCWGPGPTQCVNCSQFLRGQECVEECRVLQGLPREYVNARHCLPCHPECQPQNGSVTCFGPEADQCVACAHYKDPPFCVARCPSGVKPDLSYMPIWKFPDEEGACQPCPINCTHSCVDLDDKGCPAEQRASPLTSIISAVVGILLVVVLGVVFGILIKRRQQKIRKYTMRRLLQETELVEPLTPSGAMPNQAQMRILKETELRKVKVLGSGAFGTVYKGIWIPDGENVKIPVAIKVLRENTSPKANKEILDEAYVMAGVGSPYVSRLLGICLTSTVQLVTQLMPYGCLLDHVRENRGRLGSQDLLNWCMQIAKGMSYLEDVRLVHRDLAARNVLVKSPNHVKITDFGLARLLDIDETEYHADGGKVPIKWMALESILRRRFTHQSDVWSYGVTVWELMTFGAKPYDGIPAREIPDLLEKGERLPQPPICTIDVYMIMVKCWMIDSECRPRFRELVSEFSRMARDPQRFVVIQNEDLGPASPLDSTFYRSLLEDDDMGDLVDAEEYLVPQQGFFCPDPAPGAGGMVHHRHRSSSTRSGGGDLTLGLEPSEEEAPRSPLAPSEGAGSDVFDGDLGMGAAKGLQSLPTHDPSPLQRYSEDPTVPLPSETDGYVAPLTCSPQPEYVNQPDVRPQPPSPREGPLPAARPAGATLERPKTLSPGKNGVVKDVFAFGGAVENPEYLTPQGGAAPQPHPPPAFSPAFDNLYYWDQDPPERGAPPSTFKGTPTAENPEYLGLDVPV

As for `COc1cc(NC(=O)CC(C)C)ccc1NC(=O)c1ccco1`, the viability in test [1] is 94.5%; in test [3], 94.5% (inactive); in test [4], 103% (inactive); in test [5], 109% (inactive); in test [6] (setting [16]) it was 93.1%; in test [6] (setting [17]), 109%. Also, the viability in test [12] was 100% (inactive); in test [13] it was 96.2% (inactive). For the same compound, in [2], the Her2 level is 93% (inactive). Besides, in [6] (H69AR cells + 2 uM doxorubicin), the differential viability (reversal) is 15.9% (inactive). The inhibition in test [7] was -3.92% (inactive); in test [8] it was -9.68% (inactive); in test [14], 0.825% (inactive). Besides, the growth inhibition in [9] was -3.81% (inactive); in [10] it was -1.97% (inactive). For the same compound, in test [11], the viability increase is -0.27% (inactive). The RAM network inhibition in [15] is 0.51% (inactive).
For `CCOc1cccc(OCCCCn2ccnc2)c1`, the viability in test [1] was 87%; in [3], 87% (inactive); in test [4] it was 97.3% (inactive); in test [5], 85.4% (inactive); in [6] (setting [16]) it was 88.8%; in test [6] (setting [17]), 85.4%. The viability is 49% (inactive) in [12] and 62.3% (inactive) in test [13]. Further, the Her2 level in test [2] is 75.5% (inactive). In addition, the differential viability (reversal) in test [6] (H69AR cells + 2 uM doxorubicin) is -3.44% (inactive). The inhibition in test [7] was 3.92% (inactive); in test [8] it was -2.46% (inactive); in [14] it was 2.19% (inactive). Moreover, the growth inhibition is -3.35% (inactive) in [9] and -16.8% (inactive) in [10]. The viability increase in [11] is -0.4% (inactive). Moreover, in test [15], the RAM network inhibition is 1.84% (inactive).
As to `O=C(Nc1cccc(F)c1)C1C2C=CC3(CN(CCCN4CCOCC4)C(=O)C13)O2` (stereo not drawn), the viability is 96% in [1]; 96% (inactive) in test [3]; 89.4% (inactive) in test [4]; 103% (inactive) in test [5]; 83.1% in test [6] (setting [16]); 103% in [6] (setting [17]). The viability in test [12] and in [13] was 106% (inactive) throughout. Also, the Her2 level in [2] is 104% (inactive). Besides, in [6] (H69AR cells + 2 uM doxorubicin), the differential viability (reversal) is 20.3% (inactive). Also, the inhibition in test [7] is -2.27% (inactive); in test [8] it was -3.11% (inactive); in test [14], 0.595% (inactive). Also, the growth inhibition was 1.12% (inactive) in test [9] and 1.81% (inactive) in test [10]. Also, the viability increase in test [11] is 0.8% (inactive). In test [15], the RAM network inhibition is 2.03% (inactive).
`CCOc1ccc(N(CC(=O)OC)S(=O)(=O)c2ccc(OC)c(OC)c2)cc1`: the viability in test [1] was 108%; in test [3], 108% (inactive); in test [4], 87.2% (inactive); in test [5] it was 106% (inactive); in [6] (setting [16]) it was 99.4%; in test [6] (setting [17]), 106%. Further, the viability in test [12] is 99.9% (inactive); in [13], 106% (inactive). In addition, in test [2], the Her2 level is 122% (inactive). Moreover, the differential viability (reversal) in test [6] (H69AR cells + 2 uM doxorubicin) was 6.15% (inactive). Moreover, the inhibition is 3.12% (inactive) in [7], -4.83% (inactive) in test [8] and 0.39% (inactive) in test [14]. Further, the figures for the growth inhibition in test [9] and in test [10] were -11.6% (inactive) and -4.04% (inactive), respectively. For the same compound, the viability increase in test [11] was -0.96% (inactive). Besides, in [15], the RAM network inhibition is 2.44% (inactive).
As to `CCCCn1c(NCc2ccccc2O)nc2ccccc21`, the viability in test [1] is 98%; in test [3], 98% (inactive); in test [4] it was 79.5% (inactive); in test [5], 88.1% (inactive); in test [6] (setting [16]), 83.4%; in test [6] (setting [17]), 88.1%. Moreover, the viability in test [12] is 79.7% (inactive); in [13], 75.1% (inactive). Moreover, the Her2 level in test [2] is 124% (inactive). Moreover, the differential viability (reversal) in [6] (H69AR cells + 2 uM doxorubicin) was 4.67% (inactive). The values for the inhibition in test [7], in test [8] and in test [14] were -4.27% (inactive), -2.33% (inactive) and 0.34% (inactive), respectively. The growth inhibition in test [9] was -1.67% (inactive); in test [10], -11.8% (inactive). Also, in test [11], the viability increase was -5.25% (inactive). The RAM network inhibition in [15] is 3.36% (inactive).
As for `CCOC(=O)N1CCC(NC(=O)Cn2c3c(c(-c4ccccc4Cl)cc2=O)CCC3)CC1`, the viability in [1] is 94.5%; in test [3] it was 94.5% (inactive); in [4], 123% (inactive); in test [5], 89.7% (inactive); in test [6] (setting [16]), 89.6%; in test [6] (setting [17]), 89.7%. Also, the viability in test [12] is 88.8% (inactive); in test [13], 91.9% (inactive). The Her2 level in test [2] was 92.5% (inactive). In addition, the differential viability (reversal) in test [6] (H69AR cells + 2 uM doxorubicin) was 0.145% (inactive). Further, the results for the inhibition in test [7], in test [8] and in test [14] were -6.67% (inactive), -1.67% (inactive) and 2.06% (inactive), respectively. Besides, the figures for the growth inhibition in test [9] and in [10] were -9.94% (inactive) and -0.355% (inactive), respectively. In addition, the viability increase in test [11] is -0.33% (inactive). The RAM network inhibition in test [15] is 4.05% (inactive).
Take `C=CCc1ccccc1OCCCCN1CCCC1`: the viability in test [1] is 70.5%; in [3], 70.5% (inactive); in test [4] it was 77.1% (inactive); in test [5] it was 83.3% (inactive); in test [6] (setting [16]) it was 85.1%; in [6] (setting [17]), 83.3%. In addition, the viability was 77.1% (inactive) in [12] and 80.8% (inactive) in [13]. For the same compound, in test [2], the Her2 level was 101% (inactive). Further, in test [6] (H69AR cells + 2 uM doxorubicin), the differential viability (reversal) was -1.74% (inactive). Also, the inhibition in [7] is -9.05% (inactive); in test [8], -1.31% (inactive); in [14] it was 0.91% (inactive). In addition, the growth inhibition was 7.25% (inactive) in test [9] and -3.4% (inactive) in [10]. Besides, in test [11], the viability increase is -7.03% (inactive). The RAM network inhibition in test [15] is 1.88% (inactive).
In the case of `CCOc1cc(C2C3=C(CCCC3=O)N(C)C3=C2C(=O)CCC3)cc(Cl)c1O`, the viability was 106% in [1]; 106% (inactive) in test [3]; 105% (inactive) in test [4]; 104% (inactive) in [5]; 91.5% in test [6] (setting [16]); 104% in test [6] (setting [17]). For the same compound, the viability in test [12] was 96.1% (inactive); in [13] it was 95.8% (inactive). Further, in [2], the Her2 level is 74.5% (inactive). For the same compound, in [6] (H69AR cells + 2 uM doxorubicin), the differential viability (reversal) was 12.8% (inactive). In addition, the inhibition was -6.35% (inactive) in [7], 0.49% (inactive) in [8] and 1.12% (inactive) in [14]. Further, the figures for the growth inhibition in test [9] and in test [10] were -11.5% (inactive) and -16.7% (inactive), respectively. Besides, in test [11], the viability increase was 2.27% (inactive). The RAM network inhibition in test [15] is 4.21% (inactive).
Take `NC(=O)c1cccc2c1C(=O)N(C1CCCCC1)C2`: the viability is 109% in test [1]; 109% (inactive) in [3]; 76% (inactive) in test [4]; 88.9% (inactive) in test [5]; 91.4% in test [6] (setting [16]); 88.9% in [6] (setting [17]). Further, the viability was 101% (inactive) in [12] and 95.3% (inactive) in test [13]. Further, the Her2 level in test [2] was 99.5% (inactive). The differential viability (reversal) in test [6] (H69AR cells + 2 uM doxorubicin) was -2.49% (inactive). Besides, the inhibition in test [7] is -0.77% (inactive); in test [8], -1.33% (inactive); in test [14], 0.59% (inactive). The growth inhibition in test [9] is -7.48% (inactive); in [10], -4.63% (inactive). Also, the viability increase in test [11] is -0.58% (inactive). The RAM network inhibition in test [15] is 3.36% (inactive).

The values are drawn from PubChem BioAssay.
